Data on 40 compounds can be found in PubChem BioAssay (EPA / NIEHS).

The structures appear in SMILES notation. Records with an inconclusive call do not appear. The source made the active and inactive calls. The calls were made as follows: active = hit-call score of the fitted dose curve at least 0.9, where 1 is the maximum; inconclusive = response in the unintended direction; inactive = score below 0.9.

Read-out in this assay: glucuronosyltransferase (UGT1A1), UGT1A1 (gene 54658)
Briefly: CLD_UGT1A1_6hr: CellzDirect (CLD) Gene Expression Assay for glucuronosyltransferase (UGT1A1) at 6 hours (AID 2283672). The procedure:
CLD_6hr is a cell-based, multiplexed-readout assay that uses hepatocyte, a human liver primary cell, with measurements taken at 6 hours after chemical dosing in a 96-well plate.CLD_UGT1A1_6hr is one of 16 assay component(s) measured or calculated from the CLD_6hr assay. It is designed to make measurements of mRNA induction, a form of inducible reporter, as detected with chemiluminescence signals by Quantitative Nuclease Protection Assay (qNPA) technology.Data from the assay component CLD_UGT1A1_6hr was analyzed at the endpoint, CLD_UGT1A1_6hr, in the positive analysis fitting direction relative to DMSO as the negative control and baseline of activity. Using a type of inducible reporter, gain-of-signal activity can be used to understand changes in the reporter gene as they relate to the gene UGT1A1. Furthermore, this assay endpoint can be referred to as a primary readout. To generalize the intended target to other relatable targets, this assay endpoint is annotated to the transferase intended target family, where subfamily is glucuronosyltransferase.
Human hepatocyte cultures were treated daily for two consecutive days with fresh dosing solutions containing appropriate concentrations of the 320 ToxCast chemicals (chemical identities were blinded to CellzDirect and other ToxCast collaborators), vehicle control (0.2% DMSO), and positive control inducers as summarized in Table 1. Due to the large number of treatment groups and chemicals examined, the ToxCast chemicals were divided into two groups (spanning two independent cultures of hepatocytes from separate donor preparations (Hu778: ToxCast plates 1 and 2; Hu776: ToxCast plates 3 and 4). Each preparation of human hepatocyte cultures was treated with respective vehicle control, medium only control, set of six positive controls/reference chemicals for the five hepatic receptor pathways, and a subset of eight of the ToxCast chemicals (indoxacarb, pyrithiobac-sodium, norflurazon, cyhalofop-butyl, methomyl, thiram, acetochlor, and propiconazole). These replicate data, coupled with internal replicates designed within the blinded ToxCast chemical library, provided additional data to evaluate interindividual differences between hepatocyte preparations and their potential impact on chemical profiles.Cell morphology and integrity were evaluated using phase-contrast microscopy as an indicator of hepatocyte cell health (Tyson & Green, 1987). Cultures for each treatment group (i.e., media, vehicle [0.2% DMSO], positive control inducers [multiple concentrations], and the ToxCast chemicals [multiple concentrations]) were observed and cell morphology was assessed relative to vehicle control cultures at each harvest time point (0, 6, 24, or 48 h). […] Images were evaluated at the conclusion of the study to assess changes in cell integrity and account for the effects of chemical exposure on uncharacteristic changes in concentration-dependent gene expression profiles. The results from these determinations of apparent cytotoxicity were annotated (yes/no) alongside the corresponding qNPA data for reference.At the conclusion of each treatment period, hepatocyte cultures (96-well) were washed with 1 volume of HBSS, lysed by addition of 25 ul ArrayPlate lysis buffer (HTG, Tucson, AZ), and 70 ul/well of Denaturation Oil, denatured by incubation at 95C for 10 min, and frozen at approximately -70C until analysis by nuclease protection assay (qNPA) (Roberts et al., 2007). For qNPA analysis, cell lysates were thawed at 50C for approximately 30 min, qNPA probes were added, and samples were incubated at 95C for 10 min to begin the detection process by denaturing the target RNA, dissociating the duplexes and secondary structure hybridization. At the conclusion of the hybridization period, S1 nuclease reagent was added to each sample to digest all nonprotected nucleotides at 50C for 60-90 min. […]
Turning to `CCOC(=O)C(C)Oc1ccc(Oc2cnc3cc(Cl)ccc3n2)cc1` (stereo not given), the compound was called inactive.

As for `CCCCC(CC)CN1C(=O)C2C3C=CC(C3)C2C1=O` (stereo not given), the compound was called inactive.

As for `CCCN(CCC)C(=O)SCC`, the compound was classed as inactive.

Consider `N#CSCSc1nc2ccccc2s1`, for which the result was inactive.

Turning to `CCCCCOC(=O)COc1cc(N2C(=O)C3=C(CCCC3)C2=O)c(F)cc1Cl`, the outcome was inactive.

In the case of `COC(=O)c1c(Cl)nn(C)c1S(=O)(=O)NC(=O)Nc1nc(OC)cc(OC)n1`, the outcome was inactive.

Turning to `CSC(=O)c1cccc2nnsc12`, the compound was called inactive.

On to `S=C(S)NCCNC(=S)S.[Mn+2].[S-]C([S-])=NCCN=C([S-])[S-].[Zn+2]`, for which the call was inactive.

For the compound `COc1c(Cl)ccc(Cl)c1C(=O)O`, the call was inactive.

For `CCN(CC)C(=O)c1cccc(C)c1`, the result was inactive.

Turning to `OB(O)O`, the result was inactive.

On to `COC(=O)CSc1cc(N=c2sc(=O)n3n2CCCC3)c(F)cc1Cl`, for which the compound was classed as inactive.

As for `C=CCOC(Cn1ccnc1)c1ccc(Cl)cc1Cl` (stereo not given), the compound was called inactive.

With `CCC(O)=C1C(=O)CC(C(=O)O)CC1=O` (stereo not given), the outcome was inactive.

Turning to `COC(=O)c1ccc(CNS(C)(=O)=O)cc1S(=O)(=O)NC(=O)Nc1nc(OC)cc(OC)n1`, the compound was called inactive.

With `CCC(C)OC(=O)N1CCCCC1CCO` (stereo not given), the compound was classed as inactive.

With `COC(=O)c1ccc(I)cc1S(=O)(=O)NC(=O)Nc1nc(C)nc(OC)n1`, the compound was called inactive.

`c1ccc(Nc2ccccc2)cc1`: the outcome was inactive.

Turning to `CCCCOC(=O)[C@@H](C)Oc1ccc(Oc2ccc(C(F)(F)F)cn2)cc1`, the call was inactive.

As for `CC1(C)C(C=C(Cl)Cl)C1C(=O)OCc1cccc(Oc2ccccc2)c1` (stereo not given), the outcome was inactive.

As for `CCN(Cc1c(F)cccc1Cl)c1c([N+](=O)[O-])cc(C(F)(F)F)cc1[N+](=O)[O-]`, the call was inactive.

On to `CCCCCCC(C)OC(=O)COc1nc(F)c(Cl)c(N)c1Cl` (stereo not given), for which the outcome was inactive.

For `CCCCOCCOCCOCc1cc2c(cc1CCC)OCO2`, the compound was called inactive.

Turning to `CCOC(=O)NCCOc1ccc(Oc2ccccc2)cc1`, the result was inactive.

For the compound `CCNc1nc(N)nc(Cl)n1`, the call was inactive.

With `c1ccc2[nH]c(-c3cscn3)nc2c1`, the call was inactive.

Regarding `COc1nc(C)nc(NC(=O)NS(=O)(=O)c2ccccc2OCCCl)n1`, the outcome was inactive.

`CCCCC(CC)COC(=O)c1ccccc1C(=O)O` (stereo not given): the result was inactive.

`COC(=O)c1cccc(C)c1S(=O)(=O)NC(=O)Nc1nc(OCC(F)(F)F)nc(N(C)C)n1`: the call was inactive.

`CN(C)C(=O)Nc1ccc(Cl)c(Cl)c1`: the outcome was inactive.

As to `CCOC(=O)[C@H](C)Oc1ccc(Oc2nc3ccc(Cl)cc3o2)cc1`, the compound was called inactive.

Take `CCOC(=O)COc1cc(-n2ncc(C(F)(F)F)c(C)c2=O)c(F)cc1Cl`: the call was inactive.

For the compound `CCSC(=O)N(CC(C)C)CC(C)C`, the compound was called inactive.

As for `CC(C)(c1ccc(O)cc1)c1ccc(O)cc1`, the call was inactive.

For the compound `Oc1ccc(C(c2ccc(O)cc2)C(Cl)(Cl)Cl)cc1`, the compound was classed as inactive.

As to `COC(=O)c1ccccc1C(=O)O`, the call was inactive.

As for `CCCCOC(=O)C(C)Oc1ccc(Oc2ccc(C(F)(F)F)cn2)cc1` (stereo not given), the compound was called inactive.

As for `CCCN(CCC)c1c([N+](=O)[O-])cc(C(F)(F)F)c(N)c1[N+](=O)[O-]`, the result was inactive.

As for `CCOC(=O)C(C)Oc1ccc(Oc2nc3ccc(Cl)cc3o2)cc1` (stereo not given), the call was inactive.

Consider `C#CCOC(=O)[C@@H](C)Oc1ccc(Oc2ncc(Cl)cc2F)cc1`, for which the result was inactive.
